Pemphigus Ab inh: inhibitors of pemphigus antibody binding to human desmoglein-3 | P32926 | DSG3-coupled beads, scFv-anti-DSG3-GFP binding, flow cytometry; stronger effect = lower value | binding (percent of control), % at 10 µM | 310,000 tested, 0.48% active | AID 588358;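 active = binding more than 3 SD below its plate's average and above zero; inconclusive = below that plate limit but binding exactly zero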;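 also: hits lower antibody fragment binding to DSG3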
NSD2 inh: blocks human histone methyltransferase NSD2 | NSD2 peptide methylation, AlphaScreen, 120 min | O96028 | inhibition, % at 12.5 µM | 310,000 tested, 0.54% active; in the data active = inhibition above about 50%
Target sequence (O96028 whole entry, looked up): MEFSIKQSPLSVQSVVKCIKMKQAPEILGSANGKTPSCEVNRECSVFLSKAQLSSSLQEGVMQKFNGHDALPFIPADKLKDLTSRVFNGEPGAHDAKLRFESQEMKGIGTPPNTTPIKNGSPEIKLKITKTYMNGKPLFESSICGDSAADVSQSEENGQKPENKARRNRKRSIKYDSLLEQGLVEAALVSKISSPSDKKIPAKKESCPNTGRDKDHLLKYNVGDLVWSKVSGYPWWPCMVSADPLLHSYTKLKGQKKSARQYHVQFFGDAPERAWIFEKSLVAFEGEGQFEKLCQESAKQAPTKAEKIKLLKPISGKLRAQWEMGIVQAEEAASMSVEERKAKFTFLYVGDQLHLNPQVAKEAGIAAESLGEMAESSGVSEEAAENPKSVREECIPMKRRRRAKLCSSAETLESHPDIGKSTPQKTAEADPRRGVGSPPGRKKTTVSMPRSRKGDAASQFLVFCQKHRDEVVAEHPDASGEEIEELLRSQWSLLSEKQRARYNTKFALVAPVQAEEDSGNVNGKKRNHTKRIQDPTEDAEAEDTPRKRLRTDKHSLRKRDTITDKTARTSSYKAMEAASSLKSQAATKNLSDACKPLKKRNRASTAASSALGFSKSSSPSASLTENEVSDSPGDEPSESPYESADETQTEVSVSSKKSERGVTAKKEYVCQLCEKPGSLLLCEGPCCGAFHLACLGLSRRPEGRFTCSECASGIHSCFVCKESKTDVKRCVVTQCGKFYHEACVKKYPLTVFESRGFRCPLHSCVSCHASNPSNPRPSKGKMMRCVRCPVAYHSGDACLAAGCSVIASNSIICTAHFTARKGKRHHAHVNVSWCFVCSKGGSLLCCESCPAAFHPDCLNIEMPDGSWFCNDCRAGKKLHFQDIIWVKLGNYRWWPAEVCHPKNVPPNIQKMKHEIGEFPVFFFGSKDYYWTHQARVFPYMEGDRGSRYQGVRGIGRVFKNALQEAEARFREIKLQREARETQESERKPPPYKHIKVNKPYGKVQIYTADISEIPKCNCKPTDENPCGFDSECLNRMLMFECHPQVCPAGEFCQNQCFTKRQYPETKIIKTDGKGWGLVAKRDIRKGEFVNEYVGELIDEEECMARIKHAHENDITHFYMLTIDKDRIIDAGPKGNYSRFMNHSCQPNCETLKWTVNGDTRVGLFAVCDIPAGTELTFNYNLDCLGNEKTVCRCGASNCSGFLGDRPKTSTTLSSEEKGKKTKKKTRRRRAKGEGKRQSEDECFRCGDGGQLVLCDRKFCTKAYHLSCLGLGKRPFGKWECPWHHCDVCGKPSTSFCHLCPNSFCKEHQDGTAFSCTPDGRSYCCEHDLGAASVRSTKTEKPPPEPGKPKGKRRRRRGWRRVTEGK
CaV13 ICDI inh: Primary screen for inhibitors of IQ motif and Ca2+-dependent inactivation inhibitor domain binding in CACNA1D, Förster resonance energy transfer in living cells, …; HEK cells, CFP/YFP FRET ICDI-IQ, plate reader, 10 min; percent FRET-ratio fall versus neutral wells; inhibition, % at 12.3 µM; 340,000 tested, 0.098% active;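 active = mean replicate inhibition of at least 30% and at least 1% of replicates passing that level; inconclusive = only one of the two criteria is met; inactive = neither criterion is met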;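 also: 0% = median of the neutral control wells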
ATG4B inh: ATG4B (human) cysteine protease inhibition | ATG4B cleavage of LC3-PLA2, NBD-HPC fluorescence, 1 h | inhibition, % at 8.33 µM | 340,000 tested, 0.51% active; in the data active = inhibition above about 40%
N-glyco inh: blocks N-linked glycosylation in D54 reporter cells; D54 ERlucT glycosylation luciferase reporter, 24 h; percent of 100 nM tunicamycin response; AID 588692; reporter increase, % at 12.5 µM; 360,000 tested, 0.23% active;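 active = mean luciferase reporter signal, scaled so untreated is 0 and the glycosylation-blocking control 100, at or above a set limit in every replicate; inconclusive = mean reaches the limit but not every replicate does; inactive = mean below the limit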;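 also: luciferase carries N-glycosylation sites so blocking glycosylation raises the light; 0% = median of neutral control wells and 100% = median of 100 nM tunicamycin wells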
Vif inh: HIV Vif inhibition; inhibition, % at 7.49 µM; AID 602346; 340,000 tested, 0.35% active; HEK293T cells, Vif self-association by quenched fluorescence, imaging, 24 h; in the data active = inhibition above about 50%, passing the limit was not always enough; inconclusive = no clear call, values can overlap the other calls; inactive = below about 31%
* = called active by the depositor; ? = inconclusive; . = no result shown; + = active, no number; ! = a repeat was not active. Only some compounds are listed: those with a hit (about 1.9% of all), similar ones and a draw of the others.

SMILES	Pemphigus Ab inh	NSD2 inh	CaV13 ICDI inh	ATG4B inh	N-glyco inh	Vif inh
N#C/C(=C\c1cccnc1)C(=O)Nc1ccccc1	107	44	-4	3	6	4
O=C(N/N=C/c1ccc(-c2ccccc2Cl)o1)c1ccccc1	90	-1	-6	1	2	-14
COC(=O)c1c(NC(=O)CSc2nnc(-c3cccnc3)n2Cc2ccco2)sc(C)c1C	.	-2	-4	2	-2	15
COc1ccccc1C(=O)NNC(=S)NC(=O)c1cc(OC)c(OC)c(OC)c1	102	0	-4	0	-4	-4
O=C(c1ccco1)N1CCN(Cc2ccccc2Br)CC1	72*	23	-3	3	-2	-10
O=[N+]([O-])c1ccccc1/C=C\C=N\N1CCN(c2ccccc2)CC1	103	93*	-5	-6	5	-5
Cn1nc([N+](=O)[O-])nc1Oc1ccccc1	105	-1	-6	5	2	-9
CCc1c(-c2ccccc2)nc2nc(C)c(C)nn12	33*	.	-13	-4	1	8
Cc1ccc(/C=N/NC(=O)C2CCN(Cc3ccc(F)cc3Cl)CC2)o1	87	14	0	0	-1	0
CCC(=O)N1c2ccccc2[C@@H](N(C(C)=O)c2ccccc2)C[C@H]1C	106	-4	28	-4	19	4
CCn1c(SCc2ccc(C(=O)Nc3nccs3)cc2)nnc1-c1ccc(N)cc1	105	-10	-5	-3	-3	54*
CN1C(=S)SC(C)(C)C1NO (stereo not drawn)	98	-4	-5	0	2	5
CC1CCN(C(=O)COc2cccc3c2CCN(Cc2ccccc2)C3=O)CC1	116	26	91*	0	0	2
COc1cc2ccccc2cc1C(=O)N/N=C/c1cccs1	93	4	-5	.	35*	2
CC(=O)N1C(=O)/C(=C2\SC(=S)N(c3c(C)n(C)n(-c4ccccc4)c3=O)C2=O)c2ccccc21	67*	31	-3	8	-2	-1
CC1CCCCC1NC(=O)c1ccc(CSc2nc3ccncc3[nH]2)cc1 (stereo not drawn)	96	.	-6	-13	-2	15
COc1ccc(-c2nn(-c3ccccc3)cc2/C=C2/SC(=S)N(Cc3ccco3)C2=O)c(C)c1	87*	-1	-6	-2	2	-2
COCCC(=O)N1CCC(Oc2ccc(C(=O)NCc3cc(C)n(C)n3)cc2)CC1	102	-6	-2	3	-2	16
CC1(C)Oc2ccc(C(=O)N/N=C/c3ccc(O)cc3)cc2NC1=O	97	-7	-5	-1	-1	109*
CCOCCc1nnc(NC(=O)C2CC(=O)N(c3ccc(OCC)cc3)C2)s1 (stereo not drawn)	103	-1	-3	-3	0	10
CC(C)(C)OC(=O)N1CCCN(C(=O)Nc2ccccc2)CC1	87*	-1	-4	-2	-1	-3
COc1ccc(S(=O)(=O)Nc2ccc3c(c2)n(C)c(=O)n3C)cc1C	117	1	-6	1	31*	8
CC1=C(/C=C/C(C)=C/C=C/C(C)=C/C(=O)Nc2ccc(O)cc2)C(C)(C)CCC1	86	3	-6	0	1	50*!
Cc1cc(-c2nnc(SCC(=O)c3ccc(Cl)cc3)o2)no1	82	-2	3	0	0	92*
COc1ccc(OCC(=O)OCC(=O)NCc2ccco2)cc1	.	.	.	-3	3	.
SMILES	Pemphigus Ab inh	NSD2 inh	CaV13 ICDI inh	ATG4B inh	N-glyco inh	Vif inh
FC(F)(F)c1ccccc1NC(=S)Nc1cccc2cnccc12	99	96*	-2	-17	7	-3
FC(F)(F)c1nc(SCc2ccccc2)n[nH]1	110	-1	4	12	0	-3
COc1cccc2[nH]c3c(N4CCN(Cc5ccc6c(c5)OCO6)CC4)ncnc3c12	.	1	-6	.	.	.
Cc1sc(NC(=O)CSc2nnc3scc(-c4ccccc4)n23)c(C#N)c1C	84*	-1	-6	1	1	34
COc1cccc(C2c3c(oc4ccccc4c3=O)C(=O)N2Cc2ccco2)c1 (stereo not drawn)	67*	-1	-7	-3	3	5
O=C(O)c1cc(Sc2ccc(Br)cc2)nc2ccccc12	97	0	-7	0	1	8
CC1OC(Nc2ccc(N=Nc3ccccc3)cc2)C(O)C(O)C1O (stereo not drawn)	99	.	7	-8	-2	-2
O=C(NNC(=S)Nc1ccccc1)c1ccncc1	94	-1	.	-1	2	7
COc1ccc(NC(=O)CCC(=O)N/N=C/c2cn(C)nc2C)cc1	94	-1	-4	1	1	54*
O=C(N/N=C/c1ccc([N+](=O)[O-])cc1)c1[nH]ncc1Br	59*	0	-1	12	-3	-2
O=S(=O)(C/C(=C/CO)S(=O)(=O)c1ccccc1)c1ccccc1	100	6	-5	-3	-11	62*
O=C(O)c1ccc(CN2C(=O)c3cccc4c([N+](=O)[O-])ccc(c34)C2=O)cc1	119	.	.	2	31*	26
CSc1nc2c(c(-c3ccc(O)cc3)c1C#N)CCC2	102	0	-5	-9	-2	.
NC(=O)CC(NC(=O)c1ccc(Br)cc1)c1ccc(N2CCCCCC2)c([N+](=O)[O-])c1 (stereo not drawn)	97	.	-10	-17	33*	9
COCCn1c(=N)c(C(=O)NCCc2ccccc2)cc2c(=O)n3cccc(C)c3nc21	107	-6	.	-3	0	1
OCCCNc1c2ccccc2nc2ccccc12	99	-1	2	7	36*	-18
Cc1cc(/C=C2\C(=N)N3C(SCc4ccccc4)=NSC3=NC2=O)c(C)n1Cc1ccccc1	100	24	-9	6	2	93*
O=C(CN(Cc1ccco1)C(=O)Cn1nnc(-c2ccc(F)cc2)n1)NC1CCCC1	101	3	-3	10	-1	.
CC1=[N+](C)c2c(ccc3cccnc23)C1(C)C	79*	.	-43	-3	12	4
COc1ccc(OC)c(C2C(C(C)=O)=C(O)C(=O)N2CCC(=O)O)c1 (stereo not drawn)	80	-2	-10	-8	1	18
COc1cccc(/C=N/NC(=O)C[n+]2ccccc2)c1OC	102	-2	-13	15	1	7
O=C(CN(C(=O)CCC(=O)Nc1nccs1)c1cccc(F)c1)NCCc1ccccc1	117	1	-3	-4	0	?
O=C(COC(=O)[C@@H]1CCCN1S(=O)(=O)c1ccc(Cl)cc1)NCC(F)(F)F	.	-1	-6	0	0	-1
Cc1cc2ccccc2n1CCNC(=O)C1CC1	97	.	-10	-6	0	-7
CCC(CC)C(=O)N(c1ccc(F)cc1)C1C=CS(=O)(=O)C1 (stereo not drawn)	83*	-3	-6	-5	1	-4
CCCC1=Nc2cc(C(=O)N3CCCC3)ccc2Sc2ccc(C)cc21	95	6	-6	18	0	-2

Screens from PubChem.
